# Experimental data taken from article PMC7862700, “An all-to-all approach to the identification of sequence-specific readers for epigenetic DNA modifications on cytosine”.
# Assays:
# Experiment in all cases: DAPPL (digital affinity profiling via proximity ligation, sequencing); 10 mM Tris-HCl pH 7.5, 50 mM NaCl, 1 mM DTT, 4% glycerol, room temperature, 30 min; GST-TFs on glutathione beads, 16-mer random dsDNA library, 0.1% formaldehyde crosslink after washing; high values mean tight binding
# FEV = molecular target: T1, FEV (Homo sapiens, UniProt Q99581 1-238); conditions: protein: recombinant; tags: N-terminal GST; dsDNA, one strand shown
# T1 sequence: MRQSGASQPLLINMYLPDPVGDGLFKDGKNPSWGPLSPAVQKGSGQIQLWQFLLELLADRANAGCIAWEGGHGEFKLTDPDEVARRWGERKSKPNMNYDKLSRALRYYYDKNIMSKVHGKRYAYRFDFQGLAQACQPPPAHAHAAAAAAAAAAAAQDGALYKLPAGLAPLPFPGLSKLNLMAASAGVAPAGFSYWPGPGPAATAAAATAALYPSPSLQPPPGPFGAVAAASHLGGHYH
# How it was run: (§1)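 A tag-only sample was pooled with DNA-barcoded human transcription factors that had been expressed in yeast as GST fusions and captured on glutathione beads. The pools were incubated for 30 min at room temperature with 200 nmole of a random double-stranded 16-mer DNA library in Tris/NaCl/DTT/glycerol buffer, then washed, crosslinked with 0.1% formaldehyde, proximity-ligated (BsaI/T4 ligase, 1 h, 37 °C), PCR-amplified and sequenced on an Illumina NextSeq500. Binding signal is each hexamer's read frequency for a factor divided by its frequency for the tag-only sample.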
# ETV5 = ETV5 (Homo sapiens, UniProt P41161 1-510); conditions: protein: recombinant; tags: N-terminal GST; dsDNA, one strand shown
# Chain of ETV5 (P41161 whole entry): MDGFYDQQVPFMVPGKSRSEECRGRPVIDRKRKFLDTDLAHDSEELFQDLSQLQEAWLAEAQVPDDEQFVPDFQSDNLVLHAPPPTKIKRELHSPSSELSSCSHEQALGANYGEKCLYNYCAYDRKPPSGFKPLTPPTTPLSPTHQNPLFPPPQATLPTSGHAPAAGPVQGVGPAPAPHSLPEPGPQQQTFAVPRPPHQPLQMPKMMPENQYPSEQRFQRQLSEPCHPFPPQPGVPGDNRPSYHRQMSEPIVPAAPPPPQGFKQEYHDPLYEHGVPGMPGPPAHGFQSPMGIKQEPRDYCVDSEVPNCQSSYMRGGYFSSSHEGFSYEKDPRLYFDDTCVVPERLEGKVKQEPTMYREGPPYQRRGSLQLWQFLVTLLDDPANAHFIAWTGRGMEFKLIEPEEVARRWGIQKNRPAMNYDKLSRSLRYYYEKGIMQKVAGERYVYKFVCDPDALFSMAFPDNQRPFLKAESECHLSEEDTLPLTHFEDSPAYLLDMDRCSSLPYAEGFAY
# How it was run: as §1
# HSF1 = HSF1 (Homo sapiens, UniProt Q00613 1-529); conditions: protein: recombinant; tags: N-terminal GST; chain copies: 3; dsDNA, one strand shown
# Chain of HSF1 (Q00613 whole entry): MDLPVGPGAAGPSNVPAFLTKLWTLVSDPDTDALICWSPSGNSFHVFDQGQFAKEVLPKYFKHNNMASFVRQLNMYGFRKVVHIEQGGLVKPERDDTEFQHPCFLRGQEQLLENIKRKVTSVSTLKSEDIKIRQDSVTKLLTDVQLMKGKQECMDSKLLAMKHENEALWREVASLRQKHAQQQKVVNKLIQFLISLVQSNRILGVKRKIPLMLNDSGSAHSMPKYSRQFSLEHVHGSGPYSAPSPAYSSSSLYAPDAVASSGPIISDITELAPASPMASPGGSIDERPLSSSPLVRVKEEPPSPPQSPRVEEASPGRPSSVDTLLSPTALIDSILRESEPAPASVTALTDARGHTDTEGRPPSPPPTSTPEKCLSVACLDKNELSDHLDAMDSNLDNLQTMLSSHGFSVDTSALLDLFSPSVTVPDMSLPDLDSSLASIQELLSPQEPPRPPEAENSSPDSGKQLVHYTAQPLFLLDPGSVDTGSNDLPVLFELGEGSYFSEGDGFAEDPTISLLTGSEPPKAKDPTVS
# How it was run: as §1
# SPIC = molecular target: T2, SPIC (Homo sapiens, UniProt Q8N5J4 1-248); conditions: protein: recombinant; tags: N-terminal GST; dsDNA, one strand shown
# T2 sequence: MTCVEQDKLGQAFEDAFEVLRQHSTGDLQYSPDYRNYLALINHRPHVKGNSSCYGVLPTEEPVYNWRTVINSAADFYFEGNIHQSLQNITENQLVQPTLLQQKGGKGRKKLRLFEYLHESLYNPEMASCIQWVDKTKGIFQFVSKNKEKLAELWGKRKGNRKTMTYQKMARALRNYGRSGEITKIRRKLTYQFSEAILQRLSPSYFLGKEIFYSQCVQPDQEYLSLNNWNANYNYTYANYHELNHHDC
# How it was run: as §1
# ELF4 = ELF4 (Homo sapiens, UniProt Q99607 1-663); conditions: protein: recombinant; tags: N-terminal GST; dsDNA, one strand shown
# Chain of ELF4 (Q99607 whole entry): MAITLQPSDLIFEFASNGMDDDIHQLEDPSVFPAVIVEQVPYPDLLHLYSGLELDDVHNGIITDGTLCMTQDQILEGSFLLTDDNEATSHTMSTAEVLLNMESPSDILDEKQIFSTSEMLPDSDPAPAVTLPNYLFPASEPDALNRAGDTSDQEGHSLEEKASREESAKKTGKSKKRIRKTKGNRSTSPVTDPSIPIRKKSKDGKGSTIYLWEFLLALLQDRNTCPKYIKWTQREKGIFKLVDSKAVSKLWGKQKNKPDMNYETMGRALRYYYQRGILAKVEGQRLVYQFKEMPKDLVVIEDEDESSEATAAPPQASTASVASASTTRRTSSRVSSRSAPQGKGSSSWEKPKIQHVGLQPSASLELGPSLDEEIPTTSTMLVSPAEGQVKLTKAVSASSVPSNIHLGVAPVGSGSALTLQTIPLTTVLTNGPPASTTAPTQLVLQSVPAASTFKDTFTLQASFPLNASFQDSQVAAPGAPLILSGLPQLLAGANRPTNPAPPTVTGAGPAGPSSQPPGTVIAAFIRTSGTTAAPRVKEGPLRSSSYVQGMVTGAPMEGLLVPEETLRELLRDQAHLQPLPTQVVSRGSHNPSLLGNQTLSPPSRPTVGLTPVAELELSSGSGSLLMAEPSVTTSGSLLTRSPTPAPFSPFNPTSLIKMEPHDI
# How it was run: as §1
# ELK4 = molecular target: T3, ELK4 (Homo sapiens, UniProt P28324-2 1-405); conditions: protein: recombinant; tags: N-terminal GST; dsDNA, one strand shown
# T3 sequence: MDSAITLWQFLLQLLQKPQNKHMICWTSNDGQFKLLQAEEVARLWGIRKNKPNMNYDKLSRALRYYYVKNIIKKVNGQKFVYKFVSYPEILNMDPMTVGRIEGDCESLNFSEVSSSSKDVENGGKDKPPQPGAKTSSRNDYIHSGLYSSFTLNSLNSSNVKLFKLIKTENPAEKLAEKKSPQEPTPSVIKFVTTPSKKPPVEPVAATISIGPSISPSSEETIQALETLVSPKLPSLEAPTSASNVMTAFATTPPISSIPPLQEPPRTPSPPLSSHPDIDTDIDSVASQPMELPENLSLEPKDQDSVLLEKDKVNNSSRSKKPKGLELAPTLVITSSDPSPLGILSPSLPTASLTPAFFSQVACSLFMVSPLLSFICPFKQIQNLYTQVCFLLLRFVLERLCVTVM
# How it was run: as §1
# ETV2 = molecular target: T4, ETV2 (Homo sapiens, UniProt O00321 1-342); conditions: protein: recombinant; tags: N-terminal GST; dsDNA, one strand shown
# T4 sequence: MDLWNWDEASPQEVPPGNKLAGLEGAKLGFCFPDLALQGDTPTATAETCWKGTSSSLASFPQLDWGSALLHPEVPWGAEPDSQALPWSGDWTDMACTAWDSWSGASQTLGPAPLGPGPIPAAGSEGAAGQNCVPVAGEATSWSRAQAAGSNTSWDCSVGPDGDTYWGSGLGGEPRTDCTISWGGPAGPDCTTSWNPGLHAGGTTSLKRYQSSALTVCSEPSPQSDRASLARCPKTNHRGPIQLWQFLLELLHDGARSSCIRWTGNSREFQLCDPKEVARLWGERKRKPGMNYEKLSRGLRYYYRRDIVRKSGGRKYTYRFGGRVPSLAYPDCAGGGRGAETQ
# How it was run: as §1
# ELF3 = molecular target: T5, ELF3 (Homo sapiens, UniProt P78545 1-371); conditions: protein: recombinant; tags: N-terminal GST; dsDNA, one strand shown
# T5 sequence: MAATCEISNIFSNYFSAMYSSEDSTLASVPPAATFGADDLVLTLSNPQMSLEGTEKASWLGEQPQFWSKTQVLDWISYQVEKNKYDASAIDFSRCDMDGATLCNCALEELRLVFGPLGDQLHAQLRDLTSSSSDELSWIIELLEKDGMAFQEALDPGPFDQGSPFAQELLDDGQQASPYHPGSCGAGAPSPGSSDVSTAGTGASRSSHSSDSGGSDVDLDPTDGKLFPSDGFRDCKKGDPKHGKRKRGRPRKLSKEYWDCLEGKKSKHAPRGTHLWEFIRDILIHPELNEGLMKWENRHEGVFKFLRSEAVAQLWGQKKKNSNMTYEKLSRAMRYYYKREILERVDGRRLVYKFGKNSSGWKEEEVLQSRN
# How it was run: as §1
# CRX = CRX (Homo sapiens, UniProt O43186 1-299); conditions: protein: recombinant; tags: N-terminal GST; dsDNA, one strand shown
# Chain of CRX (O43186 whole entry): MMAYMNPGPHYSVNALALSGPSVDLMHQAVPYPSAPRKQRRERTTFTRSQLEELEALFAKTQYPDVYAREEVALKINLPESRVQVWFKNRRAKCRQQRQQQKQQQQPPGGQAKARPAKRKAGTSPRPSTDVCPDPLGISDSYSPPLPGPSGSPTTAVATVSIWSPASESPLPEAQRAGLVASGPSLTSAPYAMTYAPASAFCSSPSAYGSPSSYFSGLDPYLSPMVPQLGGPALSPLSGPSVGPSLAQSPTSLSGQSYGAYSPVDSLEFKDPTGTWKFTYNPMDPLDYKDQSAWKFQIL
# How it was run: as §1
# ETV1 = ETV1 (Homo sapiens, UniProt P50549 1-477); conditions: protein: recombinant; tags: N-terminal GST; dsDNA, one strand shown
# Chain of ETV1 (P50549 whole entry): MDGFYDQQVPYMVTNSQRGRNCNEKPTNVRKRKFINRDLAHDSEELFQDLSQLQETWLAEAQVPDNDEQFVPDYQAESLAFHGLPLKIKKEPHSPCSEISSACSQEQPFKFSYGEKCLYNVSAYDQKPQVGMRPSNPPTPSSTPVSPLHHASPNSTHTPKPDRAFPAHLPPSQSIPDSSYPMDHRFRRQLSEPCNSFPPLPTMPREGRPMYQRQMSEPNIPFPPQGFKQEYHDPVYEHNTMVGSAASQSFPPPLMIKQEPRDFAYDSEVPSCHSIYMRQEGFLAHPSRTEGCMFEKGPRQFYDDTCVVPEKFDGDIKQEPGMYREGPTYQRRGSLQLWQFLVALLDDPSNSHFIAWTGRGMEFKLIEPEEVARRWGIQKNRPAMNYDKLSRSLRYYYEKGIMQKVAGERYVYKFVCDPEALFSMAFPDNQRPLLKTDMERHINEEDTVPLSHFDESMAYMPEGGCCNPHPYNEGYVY
# How it was run: as §1
sequence,measurement,setting,value
TGTATC,binding signal,FEV,"1.41 fold enrichment (6-mer frequency, TF over GST control)"
same,binding signal,ETV5,"1.4 fold enrichment (6-mer frequency, TF over GST control)"
same,binding signal,HSF1,"1.16 fold enrichment (6-mer frequency, TF over GST control)"
same,binding signal,SPIC,"1.46 fold enrichment (6-mer frequency, TF over GST control)"
same,binding signal,ELF4,"1.44 fold enrichment (6-mer frequency, TF over GST control)"
same,binding signal,ELK4,"1.46 fold enrichment (6-mer frequency, TF over GST control)"
same,binding signal,ETV2,"1.36 fold enrichment (6-mer frequency, TF over GST control)"
same,binding signal,ELF3,"1.41 fold enrichment (6-mer frequency, TF over GST control)"
same,binding signal,CRX,"1.15 fold enrichment (6-mer frequency, TF over GST control)"
same,binding signal,ETV1,"1.37 fold enrichment (6-mer frequency, TF over GST control)"
